Where “and” joins values, the source holds several entries; their conditions need not be identical. Identical values can stand only once. The source holds several records for some structures; these can differ, active in one and inactive in another. Calls of active or inactive are those of the source. Entries that show only a call come without a potency. Calls come from the whole dose curve; as a rule, active = well fitted activation curve with a large enough effect in the repeat runs; inconclusive = weak or mixed curves; inactive = flat fitted curve, though single readings scatter.
Assay: A CellTox Green Cytotoxicity Assay to monitor cytotoxicity in HEK293 cells - 0 hour (AID 1224869); note: nearly all actives have a fitted effect of over 50% in size
Settings: CellTox Green fluorescence; series mostly up to 76.8 µM
Source text: National Center for Advancing Translational Sciences [NCATS]
NIH Chemical Genomics Center [NCGC]
U.S. Environmental Protection Agency [EPA]
National Institutes of Environmental Health Sciences [NIEHS]
National Toxicology Program [NTP]
Cell-based models are critical for drug discovery. Determining the natural cytotoxic effects resulting from test compounds is an essential research activity. A CellTox Green Cytotoxicity Assay to monitor cytotoxicity in real time of continues cell culture during 40 hours of the compound treatment was used to screen Tox21 10K library compounds in Hek293 cells. CellTox Green Cytotoxicity Assay is a nonlytic, homogeneous, biofluorescent method to measure cytotoxicity in cell culture after experimental manipulation. The assay system uses a proprietary asymmetric cyanine dye that is excluded from viable cells but preferentially stains the dead cell's DNA. […] Viable cells produce no appreciable increases in fluorescence. Therefore, the fluorescence signal produced by the binding interaction with dead cell DNA is proportional to cytotoxicity.
The mixture of Hek293 cell suspension and reagents were dispensed at 600cells/6 ul/well in 1536-well tissue culture treated black solid bottom plates using a Multidrop dispenser. After the assay plates were incubated at a 37 C/5% CO2 incubator for 5 hours, 23 nL of compounds dissolved in DMSO, positive and negative controls was transferred to the assay plate by a pintool work station. The plates were incubated at 37 C for 40 hours. The fluorescence intensity were measured at 0h, 8h, 16h, 24h, 32h and 40h time points using ViewLux plate reader during compound treatment.
Potency is the fitted concentration of half-maximal effect.

Compound	Potency
CC(C)n1c(/C=C/[C@@H](O)C[C@@H](O)CC(=O)O)c(-c2ccc(F)cc2)c2ccccc21	inactive
O=Nc1ccc(O)cc1	inactive
CCCCOCCOCCOC(=O)CCCCC(=O)OCCOCCOCCCC	inactive
CC(=O)[C@@]1(O)CC[C@H]2[C@@H]3CCC4=CC(=O)CC[C@]4(C)[C@H]3CC[C@@]21C	inactive
CC(=O)CCc1ccccc1	inactive
c1ccc2ccccc2c1	inactive
NCCc1ccc(O)c(O)c1	inactive
Cc1cc(NS(=O)(=O)c2ccc(N)cc2)no1	inactive
O=C(Cl)c1c(Cl)c(Cl)c(C(=O)Cl)c(Cl)c1Cl	inactive
CS(=O)(=O)Nc1ccc([N+](=O)[O-])cc1Oc1ccccc1	inactive
C=C(C)C(=O)OCC(CC)(COC(=O)C(=C)C)COC(=O)C(=C)C	inactive and 42.9 µM (active)
C[C@@H]1O[C@@H](OC[C@H]2O[C@@H](Oc3c(-c4ccc(O)c(O)c4)oc4cc(O)cc(O)c4c3=O)[C@H](O)[C@@H](O)[C@@H]2O)[C@H](O)[C@H](O)[C@H]1O	inactive
COC(=O)c1ccc(C(=O)OC)cc1	inactive
NCc1cccc(CN)c1	inactive
CN(C)c1ccc(C(=N)c2ccc(N(C)C)cc2)cc1	inactive
CCC(=O)O	inactive
CCCCCCCCCCC=CC1CC(=O)OC1=O (stereo not given)	inactive
NS(=O)(=O)c1cc2c(cc1Cl)NC=NS2(=O)=O	inactive
Clc1cc(Cl)c(Cl)cc1Cl	inactive
CS(=O)(=O)c1ccc([C@@H](O)[C@@H](CO)NC(=O)C(Cl)Cl)cc1	inactive

Compound	Potency
C/C=C(C)/C=C/C=C(C)C	inactive
Nc1c(S(=O)(=O)O)cc(Br)c2c1C(=O)c1ccccc1C2=O	inactive
CCc1ccc(O)cc1	inactive
Cc1cc(O)c2c(c1)C(=O)c1cc(O)cc(O)c1C2=O	inactive
CCCCC(CC)C(=O)OCCOCCOCCOC(=O)C(CC)CCCC (stereo not given)	inactive
CCCCNC(N)=O	inactive
CC(C)(C)C1CCC(O)CC1 (stereo not given)	inactive
S=c1nc[nH]c2nc[nH]c12	inactive
CC1CC(OC(=O)c2ccccc2O)CC(C)(C)C1 (stereo not given)	inactive
O=[N+]([O-])C(CO)(CO)CO	inactive
CC(C)(C)C(=O)C1C(=O)c2ccccc2C1=O	inactive
C=C(C)C(=O)OCCC[Si](OC)(OC)OC	inactive
OCC1CCCO1 (stereo not given)	inactive
CCCCOCCO	inactive
NCCNCCNCCNCCN	inactive
OC[C@@H](O)[C@@H](O)[C@H](O)[C@@H](O)CO	inactive
O=C(O)c1ccc([N+](=O)[O-])cc1	inactive
C=C1CC[C@H](O)CC1=C/C=C1\CCC[C@]2(C)[C@@H]([C@H](C)/C=C/[C@H](C)C(C)C)CC[C@@H]12	inactive
O=C(c1cc(O)c(O)c(O)c1)c1ccc(O)c(O)c1O	inactive
CC1=C(CC(=O)O)c2cc(F)ccc2/C1=C\c1ccc(S(C)=O)cc1 (stereo not given)	inactive

Reference: PubChem BioAssay (Tox21)
